AmpC inh detg – inhibitors of E. coli AmpC beta-lactamase with detergent; hit rate 0.041% among 370,000; AmpC hydrolysis of nitrocefin, absorbance 480 nm, 0.01% Triton; AID 485294; Potency, µM (series often up to 114 µM), for the others: at the top dose activity change, negative = inhibition, usual class: inhibitors; P00811;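 also: 0% = no-compound wells and -100% = no-enzyme wells; nearly all actives have a fitted effect of over 25% in size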
Target sequence (P00811 whole entry, looked up): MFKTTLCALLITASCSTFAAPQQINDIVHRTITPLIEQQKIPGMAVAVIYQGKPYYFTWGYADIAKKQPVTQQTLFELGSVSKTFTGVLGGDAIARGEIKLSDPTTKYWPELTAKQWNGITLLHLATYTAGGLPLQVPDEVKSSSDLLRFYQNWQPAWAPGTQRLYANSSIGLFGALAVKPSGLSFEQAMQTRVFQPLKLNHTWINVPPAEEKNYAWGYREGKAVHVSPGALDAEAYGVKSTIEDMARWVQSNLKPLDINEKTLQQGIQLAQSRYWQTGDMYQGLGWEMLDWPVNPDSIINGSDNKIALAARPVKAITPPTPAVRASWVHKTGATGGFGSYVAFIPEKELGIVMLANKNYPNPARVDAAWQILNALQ
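AmpC (5.3 nM in the dispensed reagent) in 20 mM phosphate pH 7.0 with 0.01% (detergent screen) or 0.0001% Triton X-100 was preincubated with compounds for 15 min at room temperature. Nitrocefin was then added from an 800 uM solution, and hydrolysis was followed at 480 nm.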
Vaccinia Venus – inhibitors of vaccinia virus (Venus reporter); Vaccinia virus Venus reporter expression, fluorescence; Potency, µM (doses to about 36.5 µM), inactives show at the top dose activity change, negative = inhibition, most hits filed as inhibitors; hit rate 0.46% among 330,000; calls by dose curve; tested in A549 cells; also: nearly all actives have a fitted effect of over 30% in size
AmpC inh no detg – inhibitors of E. coli AmpC beta-lactamase without detergent. Potency, µM (doses to about 57.1 µM), for inactives: at the highest dose activity change, negative = inhibition, most hits filed as inhibitors. hit rate 0.52% among 330,000. AmpC nitrocefin hydrolysis, absorbance 480 nm, 0.0001% Triton. AID 485341;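 also: plate controls were no compound for no effect and no enzyme for full effect; nearly all actives have a fitted effect of over 20% in size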
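20 mM phosphate pH 7.0 + 0.01% (detergent screen) or 0.0001% Triton X-100; 5.3 nM AmpC reagent; cpd preinc 15 min RT; nitrocefin (800 uM stock) to start; A480 q20 s × 4 min; Activity was normalised to no-enzyme and no-compound control wells.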
Vaccinia mCherry – vaccinia inhibition (mCherry reporter); Vaccinia virus mCherry reporter infection, fluorescence; Potency, µM (highest dose often 36.5 µM), without a hit: top-dose activity change, negative = inhibition, most hits filed as inhibitors; hit rate 0.63% among 310,000; AID 720579; calls by dose curve; tested in A549 cells; also: nearly all actives have a fitted effect of over 35% in size
* = called active by the depositor; i = inactive; ? = inconclusive; · = no result given. Rows were chosen to be rich in hits. Some 1.1% of all compounds tested hit in one or more screens of this group. Unless noted, calls follow the shape of the dose curve; as a rule, active = well fitted curve in the direction sought with a large enough effect; inconclusive = small, poorly fitted or top-dose-only effect, or another doubt; inactive = no such curve, though single readings can be large; an effect the other way counts as inactive or inconclusive. Unless noted, % is scaled to controls: 0 for no effect and ±100 for the full control effect; potency is read from the fitted curve at half-maximal effect.

SMILES	AmpC inh detg	Vaccinia Venus	AmpC inh no detg	Vaccinia mCherry
CCOC(=O)c1ccc(NC(=O)C(C)Sc2nc(=O)cc(N)n2CCc2ccccc2)cc1 (stereo not drawn)	-0.3%	1.5%	·	3.2%
Cc1ccccc1CN(C)CCS(=O)(=O)c1cc(Cl)ccc1Cl	-8.9%	?	-18.4%	5.01µM*
O=C(Nc1ccccc1)c1nnsc1S(=O)c1ccc(Cl)cc1 (stereo not drawn)	?	?	14.1µM*	·
CN1C(=O)c2ccccc2NC(=O)C1Cc1ccccc1 (stereo not drawn)	-6.4%	-3.6%	-18.2%	19.3%
CCc1cc(/C(Cc2ccccn2)=N\Nc2ccccc2)c(O)cc1O	-2.2%	-13.4%	25.1µM*	-26.6%
COC(=O)C1CCN(Cc2ccc3c(c2)CN(C(=O)c2cc(C)on2)CCO3)CC1	·	-8.5%	·	-17.1%
CC(CCC(C)[n+]1cccc(C#N)c1)[n+]1cccc(C#N)c1 (stereo not drawn)	·	-5.7%	·	38.6%
COC(=O)c1ccc(NC(=O)CSc2nc3ccc(N4C(=O)C5C6C=CC(C6)C5C4=O)cc3s2)cc1 (stereo not drawn)	?	7.08µM*	-17.0%	?
Cc1ncc2c(c1CNC(=O)/C=C/c1cccs1)CCN(C(=O)C1CCCO1)C2 (stereo not drawn)	·	-1.5%	·	-0.7%
CC(=O)OC1c2ccccc2C(=O)N1c1ccccc1C (stereo not drawn)	-8.3%	4.3%	-15.3%	-18.3%
CCOC(=O)c1c(/N=C/N(C)C)sc(/C=N/Nc2ccccc2)c1-c1ccccc1	-11.1%	·	15.8µM*	·
Cc1c(C(=O)OCC(=O)Nc2cccc(S(N)(=O)=O)c2)oc2c1ccc1ccccc12	-2.5%	·	11.2µM*	·
COc1ccc(Oc2nc(-c3ccccn3)nc3ccccc23)cc1	-7.4%	?	69.8%	4.47µM*
COc1cc(OC)cc(-c2nnc(NC(=O)CCS(=O)(=O)c3ccc(C)cc3)o2)c1	-17.9%	?	-29.3%	7.94µM*
COC(=O)C(NC(=O)c1ccc(F)cc1)(Nc1ncc(S(=O)(=O)c2ccc([N+](=O)[O-])cc2)s1)C(F)(F)F (stereo not drawn)	-13.6%	?	8.91µM*	11.2µM*
Nc1n[nH]c2cc(=O)n(-c3cccc(C(F)(F)F)c3)nc12	5.5%	·	-10.5%	·
CC1Cc2nc(SCC(=O)N3CCN(c4ccccc4)CC3)n(CCc3ccccc3)c(=O)c2S1 (stereo not drawn)	-12.2%	-12.5%	3.55µM*	8.0%
CC1CCc2cc(F)cc3c2N1C(=O)C(C(=O)Nc1cnccn1)C3=O (stereo not drawn)	·	-16.4%	·	-23.1%
COC(=O)c1cc2c([nH]c3ccccc32)c(C)n1	-11.9%	·	66.8%	·
CC(C)c1c(C(=O)N(C)CC2CCCN(C)C2)cnn1-c1nccc(-c2cccs2)n1 (stereo not drawn)	·	-16.0%	·	-20.3%
Cc1ccc(NC(=O)c2sc(Cl)nc2C)c(C)c1	?	?	-0.4%	11.2µM*

Screening data (PubChem BioAssay)
